Screening data (PubChem)
DRD3 agonist: D3 dopamine receptor (human) agonism; 410,000 tested, 0.58% active; P35462; max activation, %; D3R DiscoveRx beta-arrestin cells, luminescence, 90 min; in the data active means max activation above about 30%
Target sequence (P35462 whole entry, looked up): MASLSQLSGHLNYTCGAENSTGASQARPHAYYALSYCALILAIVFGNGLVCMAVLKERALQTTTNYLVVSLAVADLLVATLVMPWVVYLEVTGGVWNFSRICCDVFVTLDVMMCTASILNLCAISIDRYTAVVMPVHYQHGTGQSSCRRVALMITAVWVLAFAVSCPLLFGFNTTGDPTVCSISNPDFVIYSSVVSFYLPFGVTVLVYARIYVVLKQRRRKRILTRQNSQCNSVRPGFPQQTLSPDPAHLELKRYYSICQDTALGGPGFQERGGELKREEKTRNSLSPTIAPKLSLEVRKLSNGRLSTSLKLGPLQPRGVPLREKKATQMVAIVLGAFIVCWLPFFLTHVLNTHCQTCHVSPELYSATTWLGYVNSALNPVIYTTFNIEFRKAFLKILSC
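Agonist-mode cell screen: cells plated at 1500/well and incubated overnight at 37 °C, then exposed to library compounds for 90 min at 37 °C. Detection reagent was added for 30–60 min at room temperature, and luminescence was read.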
D1 potentiator: human D1 dopamine receptor positive modulation; P21728; HEK293 TREx D1 cells, calcium flux, dopamine EC20 potentiation; potentiation, % at 10 µM; 360,000 tested, 0.036% active; AID 504651; in the data active means potentiation above about 30%
D1 antag: human D1 dopamine receptor antagonism; 360,000 tested, 3.2% active; HEK293 TREx D1 cells, calcium flux, dopamine EC80; hits give low values; AID 504652; P21728; activity change, negative = inhibition, % at 10 µM; in the data active means activity change below about -30%
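HEK293 T-REx cells expressing inducible, force-coupled D1 receptor; no-wash Ca dye, 30–90 min RT. Cmpd → 180 s read at 1 Hz → EC80 DA → 180 s read.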
D3 antag: blocks the human D3 dopamine receptor; 360,000 tested, 2.5% active; max response, negative = inhibition, %; D3R cells, DiscoveRx beta-arrestin luminescence, antagonist mode; hits give low values; in the data active means max response below about -50%; inconclusive means no clear call, values can overlap the other calls
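Cells plated overnight at 1500 cells/well, then exposed to library compounds with dopamine controls for 90 minutes at 37 degrees C. DiscoveRx reagent added for 30–60 minutes at room temperature; luminescence read, quantitative HTS format.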
D1 agonist: agonists of human D1 dopamine receptor. P21728. HEK293 T-REx D1 cells, calcium flux, agonist mode. activation, % at 2 µM. 360,000 tested, 1% active. AID 504660; in the data active means activation above about 30%
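Inducible HEK293 T-REx D1 cells, force-coupled to calcium signalling, were plated at 4000 cells/well with tetracycline and held overnight at 30 C. After no-wash calcium dye loading, compound-evoked calcium rise over 180 s flagged agonists.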
Large screens that a line does not name were inactive; ! = not confirmed by another sample. Hits are enriched below; roughly 6.1% of the tested compounds scored in any of these assays.

COc1cc(-c2cc(-c3ccc(F)cc3)nc(N)c2C#N)ccc1O	D1 antag -43.7
Cc1ccc(C(=O)N2CCN(Cc3ccc4c(c3)OCO4)CC2)o1	D3 antag -61.9
Cc1ccc(OCCn2c(=O)n(C)c3ccccc32)cc1	none
COc1ccccc1NC(=O)CCN1CCN(Cc2ccccc2)CC1	D3 antag -54.8
CCOc1cc(CNCCc2ccc(S(N)(=O)=O)cc2)cc(Cl)c1OCc1ccccc1	D1 agonist 34
O=[N+]([O-])c1ccccc1S(=O)(=O)N1CCN(C2CCN(Cc3ccccc3)CC2)CC1	D3 antag -76
Cc1cc(C(=O)OCC(=O)N2CC(C)OC(C)C2)c(C)n1-c1ccccc1 (stereo unspecified)	D1 antag -65 (no result: D1 potentiator)
N#Cc1ccccc1S(=O)(=O)N1CCN(S(=O)(=O)c2ccc3c(c2)OCCO3)CC1	D1 antag -37 (no result: DRD3 agonist, D3 antag)
COc1ccc(Cl)cc1NC(=O)Cn1c(=O)n2nc(-c3ccccc3)nc2c2ccccc21	none (no result: D3 antag)
O=[N+]([O-])c1ccc(O)c(C=Nc2ccc3c(c2)OCO3)c1	D3 antag -68
COC(=O)c1c(C)oc(C)c1S(=O)(=O)N(C)C1CCCCC1	D1 antag -46
O=C(CCC(=O)N1CCN(c2ccccc2F)CC1)N1CCN(c2ccccc2)CC1	D1 antag -61.5
O=C(Cc1ccccc1)N(Cc1cccnc1)c1nc2ccc(F)cc2s1	none (no result: D1 antag, D3 antag)
c1ccc(N2CCN(c3ncnc4[nH]ncc34)CC2)cc1	D1 antag -35 (no result: D3 antag)
CCSc1nnc(NC(=O)c2cccc(S(=O)(=O)N(C)c3ccc(C)cc3)c2)s1	D1 antag -54
Cc1ccccc1Nc1nnc(SCc2nc3ccccc3c(=O)[nH]2)s1	none (no result: DRD3 agonist, D3 antag)
C#Cc1ccccc1OCCCN1CCC(C(O)(c2ccccc2)c2ccccc2)CC1	D3 antag inconclusive (no result: D1 potentiator, D1 antag, D1 agonist)
Nc1ncnc2c1ncn2[C@@H]1O[C@H](CNC(=O)[C@H](N)Cc2cscn2)[C@@H](O)[C@H]1O	D3 antag -84 (no result: D1 potentiator, D1 antag, D1 agonist)
CCc1ccc(S(=O)(=O)/N=C2\C=C(Nc3ccc(O)cc3)C(=O)c3ccccc32)cc1	D3 antag -90
CCOc1ccc(NC(=O)Cn2cc(C(=O)c3ccccc3)c(=O)c3cc4c(cc32)OCCO4)cc1	none (no result: D3 antag)
C(=C\c1ccccc1)/CN1CCN(C(c2ccccc2)c2nnnn2Cc2ccccc2)CC1 (stereo unspecified)	D3 antag -71 (no result: D1 potentiator, D1 antag, D1 agonist)
O=c1[nH]c(=O)n([C@H]2C[C@H](O)[C@@H](CO)O2)cc1I	none
CCOC(=O)c1[nH]c2ccccc2c1NC(=O)c1cc(OCC)c(OCC)c(OCC)c1	none (no result: D3 antag)
O=C(Nc1ccc2nc(SCC(=O)N3CCOCC3)sc2c1)c1ccccc1Cl	none (no result: D3 antag)
CC1(C)Cc2nc3sc4c(=O)n(CC(=O)NCc5ccccc5)cnc4c3cc2CO1	none (no result: D1 potentiator, D1 antag, D1 agonist)
CCC(=O)c1ccc2c(c1)N(CCCN(C)C)c1ccccc1S2	D3 antag -109 (no result: D1 potentiator, D1 antag, D1 agonist)
O=C(C1CCCCC1)N1CCCn2c1nc1ccccc12	D1 antag -45
C#CCOCCOCCOCCNc1nc(N2CCOCC2)nc(N2CCN(C(=O)CCCCCCCCCCNC(=O)[C@H](CO)n3cc(CCCCCN)nn3)CC2)n1	none
O=C(N/N=C/c1c(O)ccc2ccccc12)Nc1ccccc1	D3 antag -57 (no result: D1 potentiator, D1 antag, D1 agonist)
Cc1noc(C)c1CSCC(=O)Nc1nc(-c2ccc(F)c(F)c2)cs1	D1 antag -43
Cc1cc2c(s1)c1cnn(Cc3cccc([N+](=O)[O-])c3)c(=O)c1n2C	none (no result: DRD3 agonist, D3 antag)
CCC(C(=O)N1CCN(c2cc(Cl)ccc2C)CC1)n1nc(C)n2c(cc3occc32)c1=O (stereo unspecified)	none (no result: D3 antag)
CCCCCOc1ccc(C2SC(=O)NC2=O)cc1OCC (stereo unspecified)	none (no result: D1 potentiator, D1 antag, D3 antag, D1 agonist)
CCN(CC)c1ccc(/C=C2\C(=N)N3N=C(CC(=O)N4CCOCC4)SC3=NC2=O)cc1	D1 agonist 115
O=C(N/N=C/c1sc2ccccc2c1O)c1ccccc1	D1 agonist 59.8
CC(=O)NC(=S)Nc1cccc([N+](=O)[O-])c1	none (no result: D1 antag)
Fc1ccccc1-c1nc(NCc2ccco2)c2ccccc2n1	none
Oc1c(Cl)cc(Cl)cc1CNc1ccc(Br)cn1	D3 antag -55
Cn1nnc2c(N3CCCCC3)ncnc21	none (no result: D1 antag, D3 antag)
CCN(CC)c1ccc(C(=O)O)cc1	none
COc1ccc(N2CCN(CCNC(=O)Nc3cc(Cl)ccc3OC)CC2)cc1	D3 antag inconclusive, D1 agonist 44
CCN(CC)c1ccc2cc(/C(N)=N/NC(=O)c3cccs3)c(=O)oc2c1	D1 agonist 30.4 (no result: DRD3 agonist, D3 antag)
CC(=O)c1ccc(OCc2cc(C(=O)N3CCCCCCC3)no2)cc1	D1 antag -38
CCc1nc2ccc(C(=O)NC3CCN(C)CC3)cn2c1N(C)CCC(C)C	none (no result: D1 potentiator, D1 antag, D1 agonist)
O=c1[nH][nH]c(-c2ccccc2)c1C=Nc1cccc(Cl)c1	D1 antag -34, D3 antag inconclusive
O=C(NCC(c1ccco1)S(=O)(=O)c1cccs1)c1ccc(C(F)(F)F)cc1 (stereo unspecified)	none (no result: D3 antag)
CC(=O)Nc1ccc(/C=N/NC(=O)CNS(=O)(=O)c2ccccc2)cc1	none
Cc1cccc(N2C(=O)C(CC(=O)Nc3ccccc3)N(C3CCCCC3)C2=O)c1 (stereo unspecified)	none (no result: D3 antag)
Cc1ccc(Cl)cc1-n1c(=O)cc(N2CCN(c3ccc(F)cc3)CC2)[nH]c1=O	none (no result: D3 antag)
COC(=O)NN=C1CCC(c2ccccc2)CC1 (stereo unspecified)	none
Nc1c(C(=O)Nc2cccc(F)c2)c2ccccn2c1C(=O)c1ccccc1	none (no result: D3 antag)
CC(=O)Nc1cc[n+](C(C)C(=O)c2ccc(Cl)cc2)cc1 (stereo unspecified)	D3 antag -87
Cc1ccc(NC(=O)CSc2nnnn2C)cc1S(=O)(=O)N(C)C	none
CC(C)(C)c1ccc(Oc2ccc(NC(=O)c3ccco3)cn2)cc1	none
CC(C)C[C@H](NC(=O)[C@@H](Cc1c[nH]c2ccccc12)NC(=O)[C@H](Cc1ccc(O)cc1)NC(=O)[C@H](CO)NC(=O)[C@H](Cc1c[nH]c2ccccc12)NC(=O)[C@H](Cc1cnc[nH]1)NC(=O)[C@@H]1CCC(=O)N1)C(=O)N[C@@H](CCCN=C(N)N)C(=O)N1CCC[C@@H]1C(=O)NCC(N)=O	none (no result: D1 potentiator, D1 antag, D3 antag, D1 agonist)
O=C(NCc1ccc2c(c1)OCO2)c1ccccc1	none
CC(=O)OCC1O[C@@H](O[C@@H]2C[C@H]3C(C)(C)[C@H](OC(C)=O)CC[C@]3(C)[C@H]3CC[C@]45C[C@]4(CC[C@H]5[C@@H](C)C[C@@H](O)[C@H](O)C(C)(C)O)[C@@]32C)[C@H](O)[C@@H](O)[C@@H]1O (stereo partly specified)	D1 agonist 334.4 (no result: DRD3 agonist, D3 antag)
CCOc1cc(C#N)c(NC(=O)c2cccc(S(=O)(=O)N3CCOCC3)c2)cc1OCC	none (no result: D3 antag)
CCC1(CC)NC(=O)N(CC(=O)OCC(=O)Nc2ncc(Cl)cc2Cl)C1=O	D1 antag -64
COC(=O)c1ccc(COC(=O)c2ccccn2)cc1	none
Cc1ccc(CN2C(=O)N/C(=C\c3ccc(N4CCOCC4)cc3)C2=O)cc1	none
Cc1cccc(NC(=O)c2nc(S(C)(=O)=O)ncc2Cl)c1	none (no result: D3 antag)
COc1cc(CNC2CCCC2)c(Br)cc1OC1CCCC1	D1 antag -30
